In the library only some 3.1% were active in any assay of this set; here they are far more common.
PAFAH2 inh – PAFAH2 (human) inhibition | hit rate 0.99% among 340,000 | recombinant PAFAH2, FP-rhodamine activity probe, fluorescence polarization | inhibition, % at 3.39 µM | Q99487 | AID 492956;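 active = inhibition above the mean over all tested compounds plus 3 SD, cut at about 30% in these data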;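 note: inhibitors block probe labeling of enzyme so polarization drops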
Rin1-Abl PPI inh – blocks binding of human Rin1 to Abl. P00519+Q13671. TR-FRET Rin1/Abl binding, biochemical. inhibition, % at 7.35 µM. hit rate 0.4% among 360,000. AID 588664; in the data active = inhibition above about 5%, passing the limit was not always enough
PAFAH1B2 FP inh – blocks human PAF acetylhydrolase 1b catalytic subunit 2; P68402; recombinant PAFAH1B2, FP-rhodamine activity probe, fluorescence polarization; inhibition, % at 3.39 µM; hit rate 1.2% among 340,000; AID 492953;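 active = inhibition above the mean of all tested compounds plus 3 SD, cut at about 24% in these data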
Target sequence (P68402 whole entry, looked up): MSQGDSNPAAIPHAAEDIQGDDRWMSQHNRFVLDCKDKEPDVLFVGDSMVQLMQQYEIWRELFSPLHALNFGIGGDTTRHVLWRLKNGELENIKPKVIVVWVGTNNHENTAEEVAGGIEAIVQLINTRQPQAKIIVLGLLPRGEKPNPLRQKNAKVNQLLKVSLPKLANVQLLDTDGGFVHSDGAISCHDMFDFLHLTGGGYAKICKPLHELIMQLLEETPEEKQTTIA
pPAFAH inh – pPAFAH (human) enzyme inhibition; Q13093; recombinant pPAFAH, FP-rhodamine probe fluorescence polarization; inhibition, % at 3.39 µM; hit rate 1.5% among 330,000;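 active = inhibition above the mean inhibition across the screen plus 3 SD, cut at about 25% in these data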;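 note: inhibitors block binding of the rhodamine activity-based probe so polarization drops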
Target sequence (Q13093 whole entry, looked up): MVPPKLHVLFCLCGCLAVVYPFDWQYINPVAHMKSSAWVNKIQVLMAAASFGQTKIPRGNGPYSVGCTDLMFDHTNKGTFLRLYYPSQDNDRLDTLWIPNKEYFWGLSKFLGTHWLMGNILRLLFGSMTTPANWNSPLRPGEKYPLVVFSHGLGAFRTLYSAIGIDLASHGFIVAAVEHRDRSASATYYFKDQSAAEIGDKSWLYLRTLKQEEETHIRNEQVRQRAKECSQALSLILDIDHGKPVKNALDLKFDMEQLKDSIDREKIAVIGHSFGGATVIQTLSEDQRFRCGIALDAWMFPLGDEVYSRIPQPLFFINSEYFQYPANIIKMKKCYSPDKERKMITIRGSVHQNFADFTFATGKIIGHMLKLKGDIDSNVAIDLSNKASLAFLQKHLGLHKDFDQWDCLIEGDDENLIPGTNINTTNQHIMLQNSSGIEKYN
eLon inh – inhibitors of E. coli Lon protease; purified E. coli Lon protease, fluorescence polarization; inhibition, % at 7.94 µM; AID 602123; P0A9M0; hit rate 0.42% among 360,000; in the data active = inhibition above about 13%, passing the limit was not always enough
PAFAH1B3 inh – inhibitors of human PAFAH1B3; Q15102; recombinant PAFAH1B3, FP-rhodamine probe, fluorescence polarization; inhibition, % at 3.39 µM; hit rate 0.28% among 340,000;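 active = inhibition above the screen-wide average of all tested compounds plus 3 SD, cut at about 25% in these data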
Of the large screens only hits and unclear results are named; the others gave an inactive call.

CCS(=O)(=O)N1Cc2ccccc2CC1C(=O)Nc1nnc(SCc2ccc(F)cc2)s1 (stereo unspecified)	pPAFAH inh 25
Cc1ccc(SC(CC(=O)c2ccc(F)cc2)C(=O)O)cc1 (stereo unspecified)	none
COc1ccccc1Nc1nc2ccccc2n1C	pPAFAH inh 27.5
CCS(=O)(=O)c1ccc(OC)c(N=Nc2ccc(O)c3ncccc23)c1	none
CCC(=O)N1CCc2cc(S(=O)(=O)NC(Cc3ccccc3)C(=O)O)ccc21 (stereo unspecified)	pPAFAH inh 28.4
Cc1cccc(C)c1NC(=O)CN1C(=O)C2CC=CCC2C1=O (stereo unspecified)	none
COc1ccc(C(=O)NNC(=S)NC(=O)c2ccc(F)cc2)cc1Br	none (no result: PAFAH2 inh, PAFAH1B2 FP inh, PAFAH1B3 inh)
Nc1nc(-c2ccc(Br)cc2)cs1	PAFAH1B2 FP inh 83.4
CCN(CC)CCNC(=O)c1cccc(NC(=O)C(=O)c2cc(Br)ccc2NC(C)=O)c1	none
Cc1ccc(S(=O)(=O)N2CCN(C(=S)NCCc3ccccc3)CC2)cc1	PAFAH1B2 FP inh 44.9
Cc1ccc(C(C[N+](=O)[O-])c2c(-c3ccccc3O)[nH][nH]c2=O)cc1 (stereo unspecified)	PAFAH1B2 FP inh 25.2
COc1ccc(Cl)cc1NS(=O)(=O)c1ccc(S(=O)(=O)N2CCCC2)cc1	PAFAH1B2 FP inh 25.1
Cc1c(C(=O)O)cccc1-c1ccc(/C=N/n2cnnc2)o1	none
CC1=C(C(=O)N(C(C)C)C(C)C)CC(CC(=O)NC2CC2)C(=O)N1CCC1=CCCCC1 (stereo unspecified)	none (no result: PAFAH2 inh, PAFAH1B2 FP inh, pPAFAH inh, PAFAH1B3 inh)
C=C(C)COc1ccc2c(C)c(CC(=O)N3C[C@H]4C[C@@H](C3)c3cccc(=O)n3C4)c(=O)oc2c1C	none
CC1(c2ccc(OC(F)F)cc2)NC(=O)N(CC(=O)Nc2ccc3[nH]c(=O)[nH]c3c2)C1=O (stereo unspecified)	pPAFAH inh 28.5
CN1OC[C@@H]2CN(S(=O)(=O)c3cccc4ccccc34)[C@H](c3ccc(-c4ccccc4)cc3)C[C@@H]21	none (no result: PAFAH2 inh, PAFAH1B2 FP inh, pPAFAH inh, PAFAH1B3 inh)
CCC(=O)N1Cc2cc(C(=O)N(C)C)nc(-c3cccc(-c4cncnc4)c3)c2[C@@H]1CCO	none (no result: PAFAH2 inh, Rin1-Abl PPI inh, PAFAH1B2 FP inh, pPAFAH inh, PAFAH1B3 inh)
O=S1(=O)CCN(C2CCCCCCC2)CC1	none (no result: PAFAH2 inh, PAFAH1B2 FP inh, pPAFAH inh, PAFAH1B3 inh)
COc1ccc(C(=O)OCCCOC(=O)c2ccc(OC)cc2OC)c(OC)c1	none
COc1ccc(-n2c(SC(C)C(=O)Nc3ccc(NC(C)=O)cc3)nc3ccccc3c2=O)cc1OC (stereo unspecified)	none
CCOc1ccccc1NS(=O)(=O)c1ccc2c(c1)N(C)CCO2	none
O=C(c1ccc([N+](=O)[O-])cc1)N1CCSC1c1ccc(Cl)cc1 (stereo unspecified)	PAFAH1B2 FP inh 29.0
COc1ccc(NS(=O)(=O)c2ccc(NC(=O)C(CCSC)NC(N)=O)cc2)cc1 (stereo unspecified)	pPAFAH inh 31.0
NC(=O)CSc1ccc(Br)cc1	PAFAH1B2 FP inh 50
COc1ccc(NS(=O)(=O)c2cccc(NC(=O)CCC(=O)c3cccs3)c2)cc1	pPAFAH inh 32.6
CC(c1ccco1)N(C(=O)c1ccccc1NS(=O)(=O)c1cccc([N+](=O)[O-])c1)c1ccccn1 (stereo unspecified)	none
NC(=O)c1ccsc1NC(=O)CN1C(=O)NC2(CCCCC2)C1=O	none
Cc1ccc(OCC(=O)NCC2CCCO2)c(C)c1 (stereo unspecified)	none
CCCCC(O)(c1ccc(OC)cc1)C(CN1CCOCC1)c1ccccc1 (stereo unspecified)	PAFAH1B2 FP inh 24.4
CN1CCN(CCNC(=O)c2ccc3nc(-c4ccc(F)cc4)c(-c4ccc(F)cc4)nc3c2)CC1	PAFAH1B2 FP inh 27.7
Cc1ccc(SC(C)c2nc(-c3cccnc3)no2)cc1 (stereo unspecified)	PAFAH1B2 FP inh 27
COc1ccccc1N=C1NC(=O)/C(=C/c2ccc(N(C)C)cc2)S1	none
Cc1ccccc1-c1nc2cc(NC(=O)C3CC3)ccc2o1	none
CN1CCN(CCC=C2c3ccccc3Sc3ccc(S(=O)(=O)N(C)C)cc32)CC1	pPAFAH inh 28
Cc1ccc(S(=O)(=O)/N=C2\C=C(Nc3cccc(C(=O)O)c3)C(=O)c3ccccc32)c(C)c1	PAFAH2 inh 58, PAFAH1B2 FP inh 30, pPAFAH inh 27, PAFAH1B3 inh 63
c1ccc(-c2nc3ccccc3c3nncn23)cc1	none
O=C(CSc1ccc(-c2ccco2)nn1)c1ccccc1	pPAFAH inh 34.1
CCOC(=O)C1(C)C=C(Nc2ccc(OC)cc2)C(=O)N1c1ccc(OC)cc1 (stereo unspecified)	none
Cc1ccc(S(=O)(=O)N2CCN(C(=O)N(c3ccccc3)c3ccccc3)CC2)cc1	PAFAH1B2 FP inh 25.7
COc1cccc(-c2nc(SCC(=O)Nc3nc(-c4ccccc4)c(C)s3)[nH]c(=O)c2C#N)c1	none
Cc1ccc(S(=O)(=O)CCC(=O)OCCOc2ccc(Br)cc2)cc1	none (no result: PAFAH2 inh, PAFAH1B2 FP inh, pPAFAH inh, PAFAH1B3 inh)
CC(=O)Nc1ccc(N=Cc2c(O)c(C(=O)Nc3ccccc3)cc3ccccc23)cc1	none (no result: PAFAH2 inh, Rin1-Abl PPI inh, PAFAH1B2 FP inh, eLon inh, PAFAH1B3 inh)
CC1CCC2(CC1)NC(=O)N(CC(=O)Nc1sc3c(c1C(N)=O)CCC3)C2=O (stereo unspecified)	pPAFAH inh 25
CCN(Cc1ccccc1)C(=O)c1cc2cc(OC)c(OC)cc2[nH]1	pPAFAH inh 33
Cc1cc(N)ccc1-n1c(C)ccc1C	pPAFAH inh 33.1
CCOC(=O)CSCC(=O)Nc1cc(C)ccc1C	none
COc1ccc(NS(=O)(=O)c2cccc(NC(=O)CCS(=O)(=O)c3ccccc3)c2)cc1	pPAFAH inh 34.2
O=C(O)CC/C(=N\Nc1ccc(S(=O)(=O)N2CCCC2)cc1[N+](=O)[O-])c1cccs1	PAFAH1B2 FP inh 28 (no result: pPAFAH inh)
CCCCNc1c(-c2cccc(-c3ccc(OC)cc3)c2)nc2ccc(C)cn12	pPAFAH inh 25.4
COc1cc(/C=C/C(=O)OCC(=O)NCC2CCCCC2)ccc1O	PAFAH2 inh 87.6, pPAFAH inh 27.6
O=C(COc1ccc(S(=O)(=O)Nc2ccccc2)cc1)N1CCOCC1	pPAFAH inh 27.3
COc1ccc(NC(=S)Nc2ccc(OCc3ccccc3)cc2)c(OC)c1	none
CS(=O)(=O)c1ccc(S(=O)(=O)N2CCC(CO)(CCCc3ccccc3)CC2)cc1	none
CC(C)n1c(N2CCN(C(=O)c3cccs3)CC2)nc2ccccc21	none
COCCNC(=O)C1(C)CCCN(CCSc2ccccc2)C1 (stereo unspecified)	none (no result: PAFAH2 inh, PAFAH1B2 FP inh, pPAFAH inh, PAFAH1B3 inh)
CCCNC(=O)C1(C)CCN(Cc2cc(C(F)(F)F)ccc2Cl)C1 (stereo unspecified)	none (no result: PAFAH2 inh, PAFAH1B2 FP inh, pPAFAH inh, PAFAH1B3 inh)
Cc1cc(N)ccc1N1CCCC1	pPAFAH inh 26.1

Bioassay records: PubChem, The Scripps Research Institute Molecular Screening Center
